# Measurements reported in PubChem BioAssay (NCATS).
# Results filed as inconclusive are left out. Where a call stands in place of a potency, no number is given. The source made the active and inactive calls. Unless noted, calls come from the whole dose curve; as a rule, active = well fitted curve in the direction sought with a large enough effect; inconclusive = small, poorly fitted or top-dose-only effect, or another doubt; inactive = no such curve, though single readings can be large; an effect the other way counts as inactive or inconclusive.
# Key:
# [1] = qHTS for Inhibitors of Plasmodium falciparum (CP250) proliferation (AID 504320)
# Method in brief: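 Parasite growth measured as SYBR Green DNA fluorescence (ex 485, em 535 nm) after overnight lysis following 72 h culture at 37 °C, 0.3% parasitemia, 2.5% hematocrit. Values normalized against DMSO and 0.29 uM artemisinin controls, with plate-stack correction.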
# [2] = target: Atrial natriuretic peptide receptor 1 (Homo sapiens) (UniProt P16066); test: Natriuretic polypeptide receptor (hNpr1) antagonism - Pilot CMLD screen (AID 1347052; calls by dose curve;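 note: HEK293 cells with hNpr1 stimulated by hNppA peptide at 0.1 nM; cGMP level read as GloSensor luciferase luminescence after agonist stimulation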)
# Furin (Homo sapiens) = Furin (Homo sapiens) (UniProt P09958); test: Furin counterscreen qHTS for Zika virus inhibitors (AID 1347149); note: nearly all actives have a fitted effect of over 70% in size; note: potency is the fitted concentration of half-maximal effect;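 for activity change, negative = inhibition: purified recombinant full-length human furin enzyme at 5 nM; fluorescence gain from furin cutting a BOC-RVRR-AMC peptide substrate over 15 min; top concentration of the series differs between compounds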
# Method in brief: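 Counterscreen measures cleavage of 2 microM BOC-RVRR-AMC, below its ~15 microM Km, by 5 nM full-length human furin at pH 7.0 after a 15-min compound preincubation. Inhibition derives from the 15-min fluorescence increase at 37C.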
# [3] = test system: Zika virus NS2B-NS3 protease (unlinked complex); test: Confirmatory screen GU AMC qHTS for Zika virus inhibitors (AID 1347153); note: nearly all actives have a fitted effect of over 70% in size;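 for potency: enzyme at 25 nM with substrate at 10 µM below its Km of 18.3 µM; potency is the fitted concentration of half-maximal effect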
# Method in brief: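 Noncovalent NS2B hydrophilic domain/NS3 protease complex (25 nM) in 10 mM Tris-HCl pH 8.0, 0.01% Tween 20 was preincubated 15 min at room temperature with compounds. Then 10 µM AMC substrate (Km 18.3 µM) was added; fluorescence was read over 15 min and fitted to a 4-parameter Hill equation.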
# [4] = test system: Zika virus NS2B-NS3 protease (linked construct); test: 384 well plate NINDS Rhodamine confirmatory qHTS for Zika virus inhibitors (AID 1347164);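 note: fluorescence from protease cleavage of Ac-LKRR-rhodamine 110 substrate; potency is the fitted concentration of half-maximal effect; nearly all actives have a fitted effect of over 65% in size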
# Method in brief: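 Linked NS2B-NS3 protease (final 5, 30 or 60 nM) preincubated ~15 minutes with compounds, then 10 microM Ac-LKRR-Rhodamine 110 added. Fluorescence (485/538 nm) read after 25 minutes at room temperature, normalized to no-enzyme and no-inhibitor controls.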
# [5] = test system: Zika virus NS2B-NS3 protease (linked construct); test: Confirmatory screen NINDS AMC qHTS for Zika virus inhibitors (AID 1347152); note: nearly all actives have a fitted effect of over 70% in size; note: potency is the fitted concentration of half-maximal effect;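 for activity change, negative = inhibition: AMC fluorescence gain from cleaved Bz-Nle-KRR-AMC substrate over 15 min; top concentration of the series differs between compounds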
# Method in brief: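 Linked NS2B-NS3 protease, 1 nM, in 10 mM Tris-HCl pH 8.0, 0.01% Tween 20; compounds preincubated 15 min at room temperature. Nle-KRR-AMC 10 microM (Km 18.3 µM); 15-min fluorescence change (340/450 nm) fitted to 4-parameter Hill.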
# [6] = ZIKV-mCherry secondary qHTS for Zika virus inhibitors (AID 1347158); note: top concentration of the series differs between compounds
# Method in brief: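 This orthogonal imaging screen measured ZIKV-mCherry infection of Vero cells exposed to compound, MOI 1, 48-72 h. Percent infection came from segmented nuclei scored mCherry-positive above 3 SD of negative controls.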
# [7] = test system: Zika virus NS2B-NS3 protease (linked); test: 384 well plate NINDS AMC confirmatory qHTS for Zika virus inhibitors (AID 1347163); note: nearly all actives have a fitted effect of over 50% in size; note: potency is the fitted concentration of half-maximal effect;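 for activity change, negative = inhibition: linked protease at 5 30 or 60 nM final depending on run; fluorescence of AMC released from Ac-VKTGKR-AMC peptide cleaved by the protease; top concentration of the series differs between compounds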
# Method in brief: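 Enzyme (5, 30 or 60 nM final) first met test compounds for ~15 min. The AMC-tagged peptide Ac-VKTGKR-AMC followed at 30 microM. Fluorescence was then recorded at 25 min and scaled against no-enzyme and no-inhibitor wells.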
# [8] = Tertiary RLuc qRT-PCR qHTS assay for Zika virus inhibitors (AID 1347169); note: nearly all actives have a fitted effect of over 55% in size; note: potency is the fitted concentration of half-maximal effect; for activity change, negative = inhibition: top concentration of the series differs between compounds
# Method in brief: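 Vero cells (1,000/well) infected with recombinant ZIKV-RLuc (Cambodian) at MOI 1-2 after compound addition, 48-72 hrs at 37 degrees C. Live-cell Renilla luciferase substrate added; luminescence read after 1-1.5 hrs.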
# [9] = target: Cytochrome P450 3A4 (Homo sapiens) (UniProt P08684); test: qHTS Assay for Inhibitors and Substrates of Cytochrome P450 3A4 (AID 884); note: nearly all actives have a fitted effect of over 50% in size
# Method in brief: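 Luminescent readout of luciferin produced by CYP3A4 (20 nM) dealkylation of Luciferin-PPXE, 25 uM (its KM). NADPH-driven reaction ran 60 min at RT after 10 min compound preincubation; data scaled to 57 uM ketoconazole as 100% inhibition.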
# [10] = Confirmation and Secondary Assay for Modulators of Hemoglobin Beta Chain Splicing at IVS2 654 locus (AID 910);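 note: HeLa cells stably carrying EGFP split by mutant beta-globin IVS2-654 intron; per-well total GFP intensity by laser scanning cytometry after 2-day treatment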
# Method in brief: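 Readout: per-well total peak green fluorescence (488 nm ex, 500–520 nm em) from objects 5–250 µm, reflecting correct splicing of an EGFP-654 reporter. Compounds were applied for 2 days at 37 °C to overnight-plated HeLa EGFP-654 cells; controls were DMSO and 500 nM IVS2-654 PNA.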
# [11] = Confirmation and Secondary Assay for Modulators of Hemoglobin Beta Chain Splicing at IVS2 705 locus (AID 930);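 note: HeLa cells stably expressing the EGFP-705 splicing reporter; GFP fluorescence per well restored by corrected splicing of the IVS2-705 intron in EGFP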
# Method in brief: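 Stable HeLa line with EGFP disrupted by mutant beta-globin intron 2 (705). Overnight attachment, then 2 days of compound at 37C, 5% CO2. Signal: peak GFP intensity summed over objects 5-250 µm.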
# [12] = qHTS Assay for Lipid Storage Modulators (AID 1519; calls by dose curve); settings: Drosophila S3 cells, BODIPY lipid droplet/cell ratio, laser cytometry, cells loaded with oleic acid
# Method in brief: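 Cells seeded at 5,000 per well were treated with compounds over a concentration series and loaded with oleic acid (400 uM, as added). Lipid droplet fluorescence (488 nm excitation, 500-530 nm channel) was read by laser-scanning cytometry and normalized to 20 uM Triacsin C.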
# [13] = target: Ubiquitin carboxyl-terminal hydrolase 1 (Homo sapiens) (UniProt O94782); test: Inhibitors of USP1/UAF1: Pilot qHTS (AID 504865); note: potency is the fitted concentration of half-maximal effect; nearly all actives have a fitted effect of over 35% in size
# Method in brief: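 USP1/UAF1 complex at 1 nM preincubated 15 min at room temperature with compound, then Ub-Rho substrate added at 150 nM final. Fluorescence (480/540 nm) read kinetically in 50 mM HEPES pH 7.8, 0.5 mM EDTA, 1 mM TCEP, 0.1 mg/ml BSA, 0.01% Tween-20.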
# Chain of Atrial natriuretic peptide receptor 1 (Homo sapiens) (P16066 whole entry, looked up): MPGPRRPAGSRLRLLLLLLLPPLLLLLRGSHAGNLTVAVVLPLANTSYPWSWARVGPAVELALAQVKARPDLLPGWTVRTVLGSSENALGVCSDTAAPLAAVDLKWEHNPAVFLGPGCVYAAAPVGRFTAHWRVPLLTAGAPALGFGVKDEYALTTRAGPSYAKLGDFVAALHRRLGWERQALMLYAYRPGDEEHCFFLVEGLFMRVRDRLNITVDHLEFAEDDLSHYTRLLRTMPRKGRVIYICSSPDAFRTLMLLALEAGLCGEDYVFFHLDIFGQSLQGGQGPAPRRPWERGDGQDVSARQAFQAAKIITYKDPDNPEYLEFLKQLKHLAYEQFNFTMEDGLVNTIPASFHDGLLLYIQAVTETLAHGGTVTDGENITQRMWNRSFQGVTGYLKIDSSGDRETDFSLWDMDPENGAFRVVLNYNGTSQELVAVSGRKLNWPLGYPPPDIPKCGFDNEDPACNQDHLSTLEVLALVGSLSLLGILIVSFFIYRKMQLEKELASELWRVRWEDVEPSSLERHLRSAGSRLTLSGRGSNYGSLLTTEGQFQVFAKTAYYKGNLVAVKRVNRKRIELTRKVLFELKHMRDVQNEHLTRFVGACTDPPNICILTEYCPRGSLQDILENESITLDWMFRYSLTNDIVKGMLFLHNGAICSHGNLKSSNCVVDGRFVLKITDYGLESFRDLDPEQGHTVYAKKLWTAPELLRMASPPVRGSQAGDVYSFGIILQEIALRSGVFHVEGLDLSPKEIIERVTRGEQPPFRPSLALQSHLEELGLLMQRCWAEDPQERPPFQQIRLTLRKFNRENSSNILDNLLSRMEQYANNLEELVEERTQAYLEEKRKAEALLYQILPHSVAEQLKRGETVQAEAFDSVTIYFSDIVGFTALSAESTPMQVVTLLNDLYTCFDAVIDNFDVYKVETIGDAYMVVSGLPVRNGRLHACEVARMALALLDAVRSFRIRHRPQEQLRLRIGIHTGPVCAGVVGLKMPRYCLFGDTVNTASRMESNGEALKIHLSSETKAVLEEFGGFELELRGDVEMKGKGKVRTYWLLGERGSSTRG
# Chain of Furin (Homo sapiens) (P09958 whole entry, looked up): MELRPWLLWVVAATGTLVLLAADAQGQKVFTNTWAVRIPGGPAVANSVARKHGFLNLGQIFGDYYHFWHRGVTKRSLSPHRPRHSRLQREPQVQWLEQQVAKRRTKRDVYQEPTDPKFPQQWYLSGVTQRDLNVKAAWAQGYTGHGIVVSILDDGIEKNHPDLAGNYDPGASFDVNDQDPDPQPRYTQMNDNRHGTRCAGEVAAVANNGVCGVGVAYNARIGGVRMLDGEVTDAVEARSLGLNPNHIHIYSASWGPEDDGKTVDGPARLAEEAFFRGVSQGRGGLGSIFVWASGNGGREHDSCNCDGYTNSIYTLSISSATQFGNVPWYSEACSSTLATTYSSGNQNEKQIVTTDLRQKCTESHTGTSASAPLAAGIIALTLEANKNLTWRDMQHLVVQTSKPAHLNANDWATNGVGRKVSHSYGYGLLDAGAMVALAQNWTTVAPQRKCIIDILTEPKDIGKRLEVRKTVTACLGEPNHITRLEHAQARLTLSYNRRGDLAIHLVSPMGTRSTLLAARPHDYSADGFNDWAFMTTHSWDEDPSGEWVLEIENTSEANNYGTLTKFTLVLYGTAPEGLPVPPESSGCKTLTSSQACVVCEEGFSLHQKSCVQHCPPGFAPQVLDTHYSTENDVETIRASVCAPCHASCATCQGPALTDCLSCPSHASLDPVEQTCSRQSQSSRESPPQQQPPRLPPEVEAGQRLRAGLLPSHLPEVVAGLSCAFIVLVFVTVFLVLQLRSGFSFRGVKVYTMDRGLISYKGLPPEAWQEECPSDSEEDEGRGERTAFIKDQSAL
# Chain of Ubiquitin carboxyl-terminal hydrolase 1 (Homo sapiens) (O94782 whole entry, looked up): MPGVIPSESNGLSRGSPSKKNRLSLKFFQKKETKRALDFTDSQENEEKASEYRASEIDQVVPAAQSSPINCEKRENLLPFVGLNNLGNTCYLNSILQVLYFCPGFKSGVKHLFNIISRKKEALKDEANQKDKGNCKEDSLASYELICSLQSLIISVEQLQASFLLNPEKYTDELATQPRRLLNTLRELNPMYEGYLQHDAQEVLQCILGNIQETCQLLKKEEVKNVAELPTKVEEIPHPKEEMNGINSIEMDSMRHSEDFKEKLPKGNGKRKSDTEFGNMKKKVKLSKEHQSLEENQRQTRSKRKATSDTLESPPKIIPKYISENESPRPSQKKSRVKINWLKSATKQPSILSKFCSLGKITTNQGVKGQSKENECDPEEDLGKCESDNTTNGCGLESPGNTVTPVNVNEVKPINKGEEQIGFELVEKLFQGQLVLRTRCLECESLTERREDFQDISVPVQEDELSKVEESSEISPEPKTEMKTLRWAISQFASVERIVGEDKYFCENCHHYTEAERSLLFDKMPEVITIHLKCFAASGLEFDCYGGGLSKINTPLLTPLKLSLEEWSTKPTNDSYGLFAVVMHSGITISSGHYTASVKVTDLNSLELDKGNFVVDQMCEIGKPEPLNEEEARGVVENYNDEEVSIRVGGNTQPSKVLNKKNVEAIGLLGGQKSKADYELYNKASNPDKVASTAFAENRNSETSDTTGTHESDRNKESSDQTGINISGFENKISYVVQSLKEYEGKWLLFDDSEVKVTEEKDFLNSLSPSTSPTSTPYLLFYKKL
# Chain of Cytochrome P450 3A4 (Homo sapiens) (P08684 whole entry, looked up): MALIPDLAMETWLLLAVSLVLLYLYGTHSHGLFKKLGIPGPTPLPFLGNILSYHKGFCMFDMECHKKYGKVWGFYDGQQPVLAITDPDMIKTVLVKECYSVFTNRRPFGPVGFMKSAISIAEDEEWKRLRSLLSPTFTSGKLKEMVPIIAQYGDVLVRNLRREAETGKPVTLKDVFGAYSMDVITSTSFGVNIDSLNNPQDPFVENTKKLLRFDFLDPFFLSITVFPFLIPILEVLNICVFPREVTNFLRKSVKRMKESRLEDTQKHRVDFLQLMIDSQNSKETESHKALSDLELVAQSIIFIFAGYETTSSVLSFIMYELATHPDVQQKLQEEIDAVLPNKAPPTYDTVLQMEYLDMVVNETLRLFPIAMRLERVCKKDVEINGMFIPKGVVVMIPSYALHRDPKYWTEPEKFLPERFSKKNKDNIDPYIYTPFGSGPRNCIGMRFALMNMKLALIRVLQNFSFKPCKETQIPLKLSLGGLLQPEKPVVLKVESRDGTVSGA
compound,measurement,setting,value
COC(=O)C(C(=O)OC)C1OC23CN(S(=O)(=O)c4ccc(C)cc4)C=CC2(C)C3c2ccccc21 (configuration not stated),Potency,[1],inactive
same,Potency,[2],inactive
Oc1c(CN2CCOCC2)cc2c(c1-c1c(O)c(CN3CCOCC3)cc3c1CCCC3)CCCC2,Potency,[1],inactive
same,Potency,[2],inactive
C=CC[C@H]1C(=O)N2[C@@H](C[C@@H](C)[C@@H]2c2ccccc2)[C@@H](CC=C)C(=O)N2[C@H]1C[C@@H](C)[C@@H]2c1ccccc1,Potency,[1],inactive
same,Potency,[2],inactive
C[C@@H]1[C@@H](c2ccccc2)c2cc3ccccc3nc2-c2nc3ccccc3cc2[C@H]1C(=O)N1CCCC1,Potency,[1],inactive
same,Potency,[2],inactive
COc1cccc([C@@H]2NC(=O)CC=C[C@H](C)[C@H](c3cccc(OC)c3)NC(=O)CC=C[C@H]2C)c1,Potency,[1],inactive
same,Potency,[2],inactive
O=C(O)COc1ccc(-c2nccc3c2C(=O)N(Cc2ccccc2)CC(COc2cccc(C(F)(F)F)c2)O3)cc1 (configuration not stated),Potency,Furin (Homo sapiens),inactive
same,Potency,[3],44.1 µM (active)
same,Potency,[4],35.5 µM (active)
COc1ccc(-c2ccnc(N[C@H]3CO[C@H]4[C@@H]3OC[C@@H]4NS(=O)(=O)c3ccc4ccccc4c3)n2)cc1,Potency,Furin (Homo sapiens),inactive
same,Potency,[5],inactive
same,Potency,[3],inactive
O=[S+]([O-])([O-])c1ccc2c(c1)cc([S+](=O)([O-])[O-])c1nn(-c3ccc(/C=C/c4ccc(-n5nc6c([S+](=O)([O-])[O-])cc7cc([S+](=O)([O-])[O-])ccc7c6n5)cc4[S+](=O)([O-])[O-])c([S+](=O)([O-])[O-])c3)nc12,Potency,Furin (Homo sapiens),inactive
same,Potency,[5],49.4 µM (active)
same,Potency,[3],49.4 µM (active)
same,Potency,[6],inactive
same,Potency,[7],inactive
same,Potency,[4],11.2 µM (active)
same,Potency,[8],6.58 µM (active)
Cc1ncccc1OCC1CN(Cc2cccc(C(F)(F)F)c2)C(=O)c2c(ccnc2-c2ccc(OCC(=O)O)cc2)O1 (configuration not stated),Potency,Furin (Homo sapiens),inactive
same,Potency,[3],inactive
same,Potency,[8],inactive
O=C(Nc1cccc2ccccc12)O[C@@H]1CO[C@H]2[C@@H]1OC[C@@H]2NS(=O)(=O)c1ccc2ccccc2c1,Potency,Furin (Homo sapiens),69.8 µM (active)
same,Potency,[3],inactive
CC(C)CN1CC(COc2cccc(C(F)(F)F)c2)Oc2ccnc(-c3ccc(OCC(=O)O)cc3)c2C1=O (configuration not stated),Potency,Furin (Homo sapiens),inactive
same,Potency,[5],inactive
same,Potency,[3],inactive
same,Potency,[4],141 µM (active)
same,Potency,[8],inactive
N#C/C(=C\c1ccc(Br)cc1)c1nc(-c2cc3cc(Br)ccc3oc2=O)cs1,Potency,Furin (Homo sapiens),inactive
same,Potency,[5],inactive
same,Potency,[3],inactive
same,Potency,[8],inactive
CS(=O)(=O)c1ccc(Nc2ccc3c(c2)OCO3)c([N+](=O)[O-])c1,Potency,Furin (Homo sapiens),inactive
same,Potency,[3],inactive
same,Potency,[8],inactive
O=C(O)c1ccc(-c2ccc(OC(F)(F)F)cc2)cc1,Potency,Furin (Homo sapiens),inactive
same,Potency,[5],inactive
same,Potency,[3],inactive
same,Potency,[8],inactive
O=C(OC1Cc2c(O)cc(O)cc2OC1c1cc(O)c(O)c(O)c1-c1c(C2Oc3cc(O)cc(O)c3CC2O)cc(O)c(O)c1O)c1cc(O)c(O)c(O)c1 (configuration not stated),Potency,[9],inactive
same,outcome,[10],inactive
same,outcome,[11],inactive
same,"activity change, negative = inhibition",[12]; at 57.5 µM (top of the series),6.85% (inactive)
same,max response,[12]; measured here: cell count channel max response,18.1%
same,max response,[12]; measured here: lipid channel max response,26.1%
same,Potency,[13],44.7 µM (active)
same,Potency,Furin (Homo sapiens),17.5 µM (active)
same,Potency,[3],44.1 µM (active)
same,Potency,[6],inactive
same,Potency,[7],22.4 µM (active)
same,Potency,[4],17.8 µM (active)
same,Potency,[8],inactive
N#Cc1ccc(OCC2CN(Cc3cccc(C(F)(F)F)c3)C(=O)c3c(ccnc3-c3ccc(OCC(=O)O)cc3)O2)cc1 (configuration not stated),Potency,Furin (Homo sapiens),inactive
same,Potency,[5],inactive
same,Potency,[6],inactive
same,Potency,[4],39.8 µM (active)
same,Potency,[8],inactive
